What was measured:
Conditions in all cases: concentration: 1 μM,replicates: in singlicate; n = 1
[1] = tested on: T1, MEK5
T1 construct: gene MAP2K5

[2] = tested on: T2, MEK6
T2 construct: gene MAP2K6

[3] = tested on: MELK
[4] = tested on: MERTK
[5] = tested on: MET
[6] = tested on: T3, MINK
T3 construct: gene MINK1

[7] = tested on: MKK7
[8] = tested on: MKNK1
[9] = tested on: MKNK2
[10] = tested on: T4, MLCK
T4 construct: gene MYLK3

[11] = tested on: T5, MLK1
T5 construct: gene MAP3K9

[12] = tested on: MLK2
[13] = tested on: MLK3
[14] = tested on: MRCKA
[15] = tested on: T6, MRCKB
T6 construct: gene CDC42BPB

[16] = tested on: MST1R
[17] = tested on: T7, MST1
T7 construct: gene STK4

[18] = tested on: T8, MST2
T8 construct: gene STK3

[19] = tested on: T9, MST3
T9 construct: gene STK24

[20] = tested on: MST4
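Note: KINOMEscan kinase panel screen.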

| Structure (SMILES) | %Inh [1] [%] | %Inh [2] [%] | %Inh [3] [%] | %Inh [4] [%] | %Inh [5] [%] | %Inh [6] [%] | %Inh [7] [%] | %Inh [8] [%] | %Inh [9] [%] | %Inh [10] [%] | %Inh [11] [%] | %Inh [12] [%] | %Inh [13] [%] | %Inh [14] [%] | %Inh [15] [%] | %Inh [16] [%] | %Inh [17] [%] | %Inh [18] [%] | %Inh [19] [%] | %Inh [20] [%] |
| --- | --- | --- | --- | --- | --- | --- | --- | --- | --- | --- | --- | --- | --- | --- | --- | --- | --- | --- | --- | --- |
| CS(=O)(=O)Nc1ccc(-c2ccnc3[nH]ccc23)cc1 [GSK993273] | 67 | 16 | 51 | 56 | 2 | 23 | 0 | 72 | 95.9 | 15 | 4 | 33 | 10 | 12 | 9 | 34 | 11 | 5 | 20 | 11 |
| Cc1ccn2nc(-c3ccc(F)cc3)c(-c3ccncc3)c2c1.Cl [GW457859] | 7 | 2 | 7 | 24 | 0 | 67 | 0 | 6 | 0 | 2 | 0 | 0 | 0 | 24 | 3 | 36 | 0 | 0 | 14 | 0 |
| O=C(NCC1CC1)c1ccc(-c2cc(C(=O)NC3CC3)ccc2F)cc1 [GW810445] | 0 | 5 | 17 | 0 | 0 | 0 | 8 | 3 | 0 | 0 | 7 | 0 | 0 | 0 | 0 | 0 | 55 | 0 | 0 | 0 |
| COc1cccc(CNC(=O)NC2CCN(c3ccnc(Nc4cc(OC)c(OC)c(OC)c4)n3)C2)c1 (centres unmarked) [GSK1379765] | 99.9 | 0 | 15 | 17 | 26 | 12 | 0 | 21 | 39 | 6 | 25 | 26 | 41 | 17 | 0 | 49 | 0 | 27 | 0 | 0 |

From article PMC5540273 (PLoS ONE, 2017)
